# Measurements: article PMC8384837, “Expanding the binding specificity for RNA recognition by a PUF domain”
# Tests used:
# Test in all cases: yeast three-hybrid, YBZ-1, SC-Leu-His + 0.5 mM 3-AT, 4 days
# Conditions in all cases: tags: N-Gal4 AD-HA kept; label: inside an RPR1-promoter hybrid RNA with tandem MS2 sites; ssRNA
# PUM1 PUF domain R3-YWF = PUM1 PUF domain R3-YWF (Homo sapiens, UniProt Q14671 828-1176, C935Y;R936W;Q939F)
# Summary of the method: (§1)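 Pumilio-1 PUF domain libraries, randomized at the three base-contacting residues of each repeat, were co-expressed with matching RNA elements from a centromeric plasmid in strain YBZ-1, which carries a LexA–MS2 coat fusion and a HIS3 reporter. Transformants grew for four days on SC-Leu (input) or on SC-Leu-His + 0.5 mM 3-AT (selection), and the repeat regions were PCR-amplified and Illumina-sequenced. The interaction score is the log change in variant frequency from input to selection. That logarithm is base 2, with a pseudocount of 1 where a variant was absent.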
# PUM1 PUF domain R3-YRD = PUM1 PUF domain R3-YRD (Homo sapiens, UniProt Q14671 828-1176, C935Y;Q939D)
# PUM1 PUF domain R3-YRD, sequence (Q14671 828-1176 C935Y/Q939D): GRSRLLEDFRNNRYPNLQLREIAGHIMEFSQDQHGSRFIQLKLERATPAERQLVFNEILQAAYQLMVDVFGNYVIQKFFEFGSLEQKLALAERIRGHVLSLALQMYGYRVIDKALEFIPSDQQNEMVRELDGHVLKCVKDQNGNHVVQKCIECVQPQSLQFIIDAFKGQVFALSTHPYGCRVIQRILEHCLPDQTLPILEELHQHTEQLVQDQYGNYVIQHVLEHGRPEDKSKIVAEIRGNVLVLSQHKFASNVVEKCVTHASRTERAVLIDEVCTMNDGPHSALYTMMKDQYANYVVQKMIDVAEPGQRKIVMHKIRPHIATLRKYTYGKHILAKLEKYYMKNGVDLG
# Summary of the method: as §1
# PUM1 PUF domain R3-GRR = PUM1 PUF domain R3-GRR (Homo sapiens, UniProt Q14671 828-1176, C935G;Q939R)
# PUM1 PUF domain R3-GRR, sequence (Q14671 828-1176 C935G/Q939R): as the sequence (Q14671 828-1176 C935Y/Q939D) above, with Y108G, D112R counted along it
# Summary of the method: as §1
# PUM1 PUF domain R3-SQQ = PUM1 PUF domain R3-SQQ (Homo sapiens, UniProt Q14671 828-1176, C935S;R936Q)
# PUM1 PUF domain R3-SQQ, sequence (Q14671 828-1176 C935S/R936Q): as the sequence (Q14671 828-1176 C935Y/Q939D) above, with Y108S, R109Q, D112Q counted along it
# Summary of the method: as §1
# PUM1 PUF domain R4-RGG = PUM1 PUF domain R4-RGG (Homo sapiens, UniProt Q14671 828-1176, N971R;H972G;Q975G)
# PUM1 PUF domain R4-RGG, sequence (Q14671 828-1176 N971R/H972G/Q975G): as the sequence (Q14671 828-1176 C935Y/Q939D) above, with Y108C, D112Q, N144R, H145G, Q148G counted along it
# Summary of the method: as §1
# PUM1 PUF domain R5-RCL = PUM1 PUF domain R5-RCL (Homo sapiens, UniProt Q14671 828-1176, C1007R;R1008C;Q1011L)
# PUM1 PUF domain R5-RCL, sequence (Q14671 828-1176 C1007R/R1008C/Q1011L): as the sequence (Q14671 828-1176 C935Y/Q939D) above, with Y108C, D112Q, C180R, R181C, Q184L counted along it
# Summary of the method: as §1
# PUM1 PUF domain R5-RGE = PUM1 PUF domain R5-RGE (Homo sapiens, UniProt Q14671 828-1176, C1007R;R1008G;Q1011E)
# PUM1 PUF domain R5-RGE, sequence (Q14671 828-1176 C1007R/R1008G/Q1011E): as the sequence (Q14671 828-1176 C935Y/Q939D) above, with Y108C, D112Q, C180R, R181G, Q184E counted along it
# Summary of the method: as §1
# PUM1 PUF domain R5-QPI = PUM1 PUF domain R5-QPI (Homo sapiens, UniProt Q14671 828-1176, C1007Q;R1008P;Q1011I)
# PUM1 PUF domain R5-QPI, sequence (Q14671 828-1176 C1007Q/R1008P/Q1011I): as the sequence (Q14671 828-1176 C935Y/Q939D) above, with Y108C, D112Q, C180Q, R181P, Q184I counted along it
# Summary of the method: as §1
# PUM1 PUF domain R7-QSG = PUM1 PUF domain R7-QSG (Homo sapiens, UniProt Q14671 828-1176, S1079Q;N1080S;E1083G)
# PUM1 PUF domain R7-QSG, sequence (Q14671 828-1176 S1079Q/N1080S/E1083G): as the sequence (Q14671 828-1176 C935Y/Q939D) above, with Y108C, D112Q, S252Q, N253S, E256G counted along it
# Summary of the method: as §1
# PUM1 PUF domain R7-KPL = PUM1 PUF domain R7-KPL (Homo sapiens, UniProt Q14671 828-1176, S1079K;N1080P;E1083L)
# PUM1 PUF domain R7-KPL, sequence (Q14671 828-1176 S1079K/N1080P/E1083L): as the sequence (Q14671 828-1176 C935Y/Q939D) above, with Y108C, D112Q, S252K, N253P, E256L counted along it
# Summary of the method: as §1
# PUM1 PUF domain R7-RSQ = PUM1 PUF domain R7-RSQ (Homo sapiens, UniProt Q14671 828-1176, S1079R;N1080S;E1083Q)
# PUM1 PUF domain R7-RSQ, sequence (Q14671 828-1176 S1079R/N1080S/E1083Q): as the sequence (Q14671 828-1176 C935Y/Q939D) above, with Y108C, D112Q, S252R, N253S, E256Q counted along it
# Summary of the method: as §1
# PUM1 PUF domain R8-HFN = PUM1 PUF domain R8-HFN (Homo sapiens, UniProt Q14671 828-1176, N1122H;Y1123F;Q1126N)
# PUM1 PUF domain R8-HFN, sequence (Q14671 828-1176 N1122H/Y1123F/Q1126N): as the sequence (Q14671 828-1176 C935Y/Q939D) above, with Y108C, D112Q, N295H, Y296F, Q299N counted along it
# Summary of the method: as §1
# PUM1 PUF domain R8-TFR = PUM1 PUF domain R8-TFR (Homo sapiens, UniProt Q14671 828-1176, N1122T;Y1123F;Q1126R)
# PUM1 PUF domain R8-TFR, sequence (Q14671 828-1176 N1122T/Y1123F/Q1126R): as the sequence (Q14671 828-1176 C935Y/Q939D) above, with Y108C, D112Q, N295T, Y296F, Q299R counted along it
# Summary of the method: as §1
# PUM1 PUF domain R2-RKC = PUM1 PUF domain R2-RKC (Homo sapiens, UniProt Q14671 828-1176, N899R;Y900K;Q903C)
# PUM1 PUF domain R2-RKC, sequence (Q14671 828-1176 N899R/Y900K/Q903C): as the sequence (Q14671 828-1176 C935Y/Q939D) above, with N72R, Y73K, Q76C, Y108C, D112Q counted along it
# Summary of the method: as §1
# PUM1 PUF domain R1-TGR = PUM1 PUF domain R1-TGR (Homo sapiens, UniProt Q14671 828-1176, S863T;R864G;Q867R)
# PUM1 PUF domain R1-TGR, sequence (Q14671 828-1176 S863T/R864G/Q867R): as the sequence (Q14671 828-1176 C935Y/Q939D) above, with S36T, R37G, Q40R, Y108C, D112Q counted along it
# Summary of the method: as §1
# PUM1 PUF domain R1-QFR = PUM1 PUF domain R1-QFR (Homo sapiens, UniProt Q14671 828-1176, S863Q;R864F;Q867R)
# PUM1 PUF domain R1-QFR, sequence (Q14671 828-1176 S863Q/R864F/Q867R): as the sequence (Q14671 828-1176 C935Y/Q939D) above, with S36Q, R37F, Q40R, Y108C, D112Q counted along it
# Summary of the method: as §1
# PUM1 PUF domain R1-KRK = PUM1 PUF domain R1-KRK (Homo sapiens, UniProt Q14671 828-1176, S863K;Q867K)
# PUM1 PUF domain R1-KRK, sequence (Q14671 828-1176 S863K/Q867K): as the sequence (Q14671 828-1176 C935Y/Q939D) above, with S36K, Q40K, Y108C, D112Q counted along it
# Summary of the method: as §1
# PUM1 PUF domain R4-EWH = PUM1 PUF domain R4-EWH (Homo sapiens, UniProt Q14671 828-1176, N971E;H972W;Q975H)
# PUM1 PUF domain R4-EWH, sequence (Q14671 828-1176 N971E/H972W/Q975H): as the sequence (Q14671 828-1176 C935Y/Q939D) above, with Y108C, D112Q, N144E, H145W, Q148H counted along it
# Summary of the method: as §1
# PUM1 PUF domain R3-YWF, sequence (Q14671 828-1176 C935Y/R936W/Q939F): as the sequence (Q14671 828-1176 C935Y/Q939D) above, with R109W, D112F counted along it
sequence,measurement,setting,value
GGCUAGAACUAGUGGAUCCCCCGGCGCCCGGCGGCUCGAGCCCGGGUAAGUGUAAGUAGUCUGCAUGCCGCCGGGCGCCAUGCCUGCAGGUCGACUCUAGAAAACAUG,binding signal,PUM1 PUF domain R3-YWF,3.54 log2 enrichment (interaction score)
same,binding signal,PUM1 PUF domain R3-YRD,3.85 log2 enrichment (interaction score)
same,binding signal,PUM1 PUF domain R3-GRR,0.8 log2 enrichment (interaction score)
GGCUAGAACUAGUGGAUCCCCCGGCGCCCGGCGGCUCGAGCCCGGGUAAGUGUAAAUAGUCUGCAUGCCGCCGGGCGCCAUGCCUGCAGGUCGACUCUAGAAAACAUG,binding signal,PUM1 PUF domain R3-SQQ,2.27 log2 enrichment (interaction score)
same,binding signal,PUM1 PUF domain R4-RGG,2.44 log2 enrichment (interaction score)
GGCUAGAACUAGUGGAUCCCCCGGCGCCCGGCGGCUCGAGCCCGGGUAAGUGUCAAUAGUCUGCAUGCCGCCGGGCGCCAUGCCUGCAGGUCGACUCUAGAAAACAUG,binding signal,PUM1 PUF domain R5-RCL,1.64 log2 enrichment (interaction score)
same,binding signal,PUM1 PUF domain R5-RGE,2.34 log2 enrichment (interaction score)
GGCUAGAACUAGUGGAUCCCCCGGCGCCCGGCGGCUCGAGCCCGGGUAAGUGUUAAUAGUCUGCAUGCCGCCGGGCGCCAUGCCUGCAGGUCGACUCUAGAAAACAUG,binding signal,PUM1 PUF domain R5-RCL,2.91 log2 enrichment (interaction score)
same,binding signal,PUM1 PUF domain R5-RGE,0.96 log2 enrichment (interaction score)
same,binding signal,PUM1 PUF domain R5-QPI,3.43 log2 enrichment (interaction score)
GGCUAGAACUAGUGGAUCCCCCGGCGCCCGGCGGCUCGAGCCCGGGUAAGUUUAAAUAGUCUGCAUGCCGCCGGGCGCCAUGCCUGCAGGUCGACUCUAGAAAACAUG,binding signal,PUM1 PUF domain R7-QSG,2.85 log2 enrichment (interaction score)
GGCUAGAACUAGUGGAUCCCCCGGCGCCCGGCGGCUCGAGCCCGGGUAAGUCUAAAUAGUCUGCAUGCCGCCGGGCGCCAUGCCUGCAGGUCGACUCUAGAAAACAUG,binding signal,PUM1 PUF domain R7-KPL,2.86 log2 enrichment (interaction score)
same,binding signal,PUM1 PUF domain R7-RSQ,2.88 log2 enrichment (interaction score)
GGCUAGAACUAGUGGAUCCCCCGGCGCCCGGCGGCUCGAGCCCGGGUAAGCGUAAAUAGUCUGCAUGCCGCCGGGCGCCAUGCCUGCAGGUCGACUCUAGAAAACAUG,binding signal,PUM1 PUF domain R8-HFN,3.57 log2 enrichment (interaction score)
same,binding signal,PUM1 PUF domain R8-TFR,4.89 log2 enrichment (interaction score)
GGCUAGAACUAGUGGAUCCCCCGGCGCCCGGCGGCUCGAGCCCGGGUAAGUGUAAAGAGUCUGCAUGCCGCCGGGCGCCAUGCCUGCAGGUCGACUCUAGAAAACAUG,binding signal,PUM1 PUF domain R2-RKC,5.3 log2 enrichment (interaction score)
GGCUAGAACUAGUGGAUCCCCCGGCGCCCGGCGGCUCGAGCCCGGGUAAGUGUAAAUUGUCUGCAUGCCGCCGGGCGCCAUGCCUGCAGGUCGACUCUAGAAAACAUG,binding signal,PUM1 PUF domain R1-TGR,0.64 log2 enrichment (interaction score)
GGCUAGAACUAGUGGAUCCCCCGGCGCCCGGCGGCUCGAGCCCGGGUAAGUGUAAAUCGUCUGCAUGCCGCCGGGCGCCAUGCCUGCAGGUCGACUCUAGAAAACAUG,binding signal,PUM1 PUF domain R1-TGR,2.65 log2 enrichment (interaction score)
same,binding signal,PUM1 PUF domain R1-QFR,7.18 log2 enrichment (interaction score)
same,binding signal,PUM1 PUF domain R1-KRK,4.04 log2 enrichment (interaction score)
GGCUAGAACUAGUGGAUCCCCCGGCGCCCGGCGGCUCGAGCCCGGGUAAGGGUAAAUAGUCUGCAUGCCGCCGGGCGCCAUGCCUGCAGGUCGACUCUAGAAAACAUG,binding signal,PUM1 PUF domain R8-TFR,2.97 log2 enrichment (interaction score)
GGCUAGAACUAGUGGAUCCCCCGGCGCCCGGCGGCUCGAGCCCGGGUAAGUGUAAUUAGUCUGCAUGCCGCCGGGCGCCAUGCCUGCAGGUCGACUCUAGAAAACAUG,binding signal,PUM1 PUF domain R3-GRR,2.87 log2 enrichment (interaction score)
GGCUAGAACUAGUGGAUCCCCCGGCGCCCGGCGGCUCGAGCCCGGGUAAGUGUACAUAGUCUGCAUGCCGCCGGGCGCCAUGCCUGCAGGUCGACUCUAGAAAACAUG,binding signal,PUM1 PUF domain R4-RGG,1.13 log2 enrichment (interaction score)
same,binding signal,PUM1 PUF domain R4-EWH,2.99 log2 enrichment (interaction score)
